Reference: PubChem BioAssay (NCI)
This is part of a sample that, as a whole, favours compounds with a hit. Of some 83,000 tested, about 20% had one in any assay.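 Assay: single dose, 48 h. Readout: percent growth (0 = no net growth; negative = cell death). Active: <10.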 Unmarked numbers belong to inactive results. Activity calls are given as the source filed them.

Experiments:
Experiment in all cases: NCI-60 one-dose screen, 48 h (100 = growth as untreated, 0 = no growth, -100 = all killed)
Conditions in all cases: 10 µM unless noted
NCI-H23 lung = tested on: NCI-H23 lung
NCI-H226 lung = tested on: NCI-H226 lung
NCI-H322M lung = tested on: NCI-H322M lung
HOP-62 NSCLC = tested on: HOP-62 NSCLC
NCI-H460 lung = tested on: NCI-H460 lung
HOP-92 NSCLC = tested on: HOP-92 NSCLC
NCI-H522 lung = tested on: NCI-H522 lung
A549/ATCC NSCLC = tested on: A549/ATCC NSCLC
786-0 renal = tested on: 786-0 renal
COLO 205 colon = tested on: COLO 205 colon
DU-145 prostate = tested on: DU-145 prostate
K-562 leukemia = tested on: K-562 leukemia
MALME-3M melanoma = tested on: MALME-3M melanoma
MDA-MB-231 breast = tested on: MDA-MB-231 breast
RXF 393 renal = tested on: RXF 393 renal
SF-268 CNS = tested on: SF-268 CNS
SF-295 CNS = tested on: SF-295 CNS
SF-539 CNS = tested on: SF-539 CNS
UACC-257 melanoma = tested on: UACC-257 melanoma
M14 melanoma = tested on: M14 melanoma

Row | SMILES | growth (NCI-H23 lung) | growth (NCI-H226 lung) | growth (NCI-H322M lung) | growth (HOP-62 NSCLC) | growth (NCI-H460 lung) | growth (HOP-92 NSCLC) | growth (NCI-H522 lung) | growth (A549/ATCC NSCLC) | growth (786-0 renal) | growth (COLO 205 colon) | growth (DU-145 prostate) | growth (K-562 leukemia) | growth (MALME-3M melanoma) | growth (MDA-MB-231 breast) | growth (RXF 393 renal) | growth (SF-268 CNS) | growth (SF-295 CNS) | growth (SF-539 CNS) | growth (UACC-257 melanoma) | growth (M14 melanoma)
1 | Cc1ccccc1OC(=O)c1cccc(Cl)c1 | 108% | 108% | 114% | 145% | 109% | 101% | 95.5% | 102% | 112% | 129% | 126% | 95.4% | 97.3% | 118% | 113% | 101% | 122% | 101% | 111% | 110%
2 | COc1cccc(-c2[nH]c(=S)ncc2C(=O)c2ccccc2)c1 | 97% | 102% | 99.9% | 78.8% | 91.9% | 102% | 70.9% | 88.4% | 100% | 84.7% | 98.4% | 35% | 71% | 99.3% | 90.6% | 90% | 68.6% | 84.9% | 97.3% | 61.9%
3 | CC(C)c1ccc(C(=O)Nc2nc3ccc(O)cc3s2)cc1 | 51.4% | 66.6% | 62.2% | 93.1% | 3.97% (active) | 50% | 39.6% | 33.5% | 0.538% (active) | 33% | 42.1% | -1.97% (active) | 26.3% | 73% | 67.3% | 51.5% | -36.4% (active) | -21.9% (active) | 25.9% | 3.05% (active)
4 | CSc1nc2c(c(=O)n1C)C1(C(=O)N(Cc3ccccc3)c3ccccc31)c1c(nc(SC)n(C)c1=O)N2 | 92.9% | 74.3% | 95.5% | 84% | 87.2% | 93.2% | 73.9% | 68.5% | 113% | 105% | 92.7% | 89.8% | 94% | 77.6% | 88.3% | 97.2% | 85.3% | 106% | 75.1% | 99.7%
5 | N#Cc1ccc(-c2ccc(COc3ccc(CC4SC(=O)NC4=O)cc3)cc2)cc1 (stereo not given) | 50.7% | 86.5% | 89.7% | 67.1% | 69.5% | 66.8% | 43.8% | 48.1% | 83% | 103% | 92.6% | 28.3% | 59.5% | 71.2% | 97.5% | 63.6% | 50.3% | 65.5% | 84.9% | 73.4%
6 | CCOC(=O)COc1ccc2c(c1)O/C(=C\c1ccc(O)cc1)C2=O | 104% | 97.7% | 99.7% | 104% | 104% | 115% | 97% | 108% | 112% | 115% | 106% | 106% | 102% | 117% | 114% | 94.2% | 101% | 102% | 105% | 103%
7 | O=C(COc1cccc(/C=C2\Oc3ccccc3C2=O)c1)c1ccc([N+](=O)[O-])cc1 | 79.9% | 85.8% | 115% | 103% | 95.7% | 78.1% | 57% | 90% | 102% | 107% | 111% | 70.7% | 108% | 72.6% | 97.6% | 96.2% | 197% | 97.4% | 97.6% | 100%
8 | O=C(Nc1ccc(CN2CCOCC2)c(C(F)(F)F)c1)c1nc2ccc3[nH]ncc3c2c2c1CCCC2 | 93.2% | 91.2% | 102% | 78.8% | 90.1% | 99.2% | 87.3% | 63.3% | 101% | 83.4% | 104% | 82.8% | 106% | 95.9% | 99.7% | 103% | 97.7% | 99.1% | 88.9% | 91.6%
